# Source: PubChem BioAssay (NCATS)
# Results filed as inconclusive are left out. The source made the active and inactive calls. Calls follow the shape of the dose curve; as a rule, active = well fitted curve in the direction sought with a large enough effect; inconclusive = small, poorly fitted or top-dose-only effect, or effect the other way, or another doubt; inactive = no such curve, though single readings can be large or run the other way.
# Assay: HPAF-II 24hr Apoptosis Induction qHTS against the NCATS CANVASS Library (AID 1347356)
# Conditions: HPAF-II caspase-3/7 Caspase-Glo luminescence; series mostly up to 46.1 µM
# Excerpt: Natural products and their derivatives continue to be wellsprings of nascent therapeutic potential. However, many laboratories have limited resources for biological evaluation, leaving their previously isolated or synthesized compounds largely or completely untested. To address this issue, the Canvass library of natural products was assembled (https://tripod.nih.gov/canvass), in collaboration with academic and industry researchers, for quantitative high-throughput screening (qHTS) across a diverse set of cell-based and biochemical assays. The pure (>85% purity by liquid chromatography/mass spectrometry [LC/MS]) Canvass library of 346 natural products were submitted by 45 academic laboratories and companies around the world. We collected pure natural products to circumvent deconvolution and structure elucidation due to time and resource limitations. The library was formatted into 1536-well plates and evaluated in 50 qHTS (in an 11-pnt concentration series) bioassays with broad scope of disease-relevant mechanisms. The resulting data set from 50 different assays was then systematically analyzed to identify overall trends and specific natural products with interesting biological activities. Reported herein are the results of each individual qHTS and their corresponding assay protocol. The Caspase-Glo (R) (Promega) is a homogeneous, luminescent assay that measures caspase activity. The detection substrate contains tetrapeptide sequence DEVD in an "add-mix-measure" format. The reagent generates a luminescent signal produced by a thermostable luciferase. The luminescence is proportional to the amount of caspase activity in the assay reaction. National Center for Advancing Translational Sciences (NCATS), Rockville, MD National Institute of Health (NIH), Bethesda, Maryland
# Cancer Cell Apoptosis Assay 1. In a 1536 well, white solid bottom tissue culture plates (Corning 7494), HPAF-II cancer cells in DMEM + 10% FBS + 1% P/S media were dispensed in each well at a final concentration of 500 cells / well (5uL volume) using the Multidrop Combi (Thermo Fisher Scientific) dispenser. 2. Compounds were pin transferred (~23nL volume) via Wako Pin-tool (Wako Automation, Richmond VA) equipped with a 1536 pin head. The assay plates were treated with compounds in a concentration series with a final concentration range of 0.17 nM to 103 uM. 3. Doxorubicin was used as a control in a 16pnt titration (1mM; 1:2 dilution; 16-points; n = 2; column 3, rows 1 - 32) and was pin transferred via Wako Pin-tool equipped with a 1536 pin head. The final concentration range of doxorubicin is 0.1nM - 4uM. 4. The assay plates were incubated for 24 hours at 37 degrees C/5% CO2/95% Rh. 5. 3uL Caspase-Glo 3/7 (R) (Promega) detection reagent was then added to the assay plates (columns 2 - 48, rows 1 - 32) and incubated at room temperature, covered from light, for 15 min. 6. Luminescence signal was acquired via the ViewLux plate reader (PerkinElmer) using a clear filter, 20 second exposure and 2x binning settings.
row,SMILES,outcome
1,CCN1C[C@]2(C)CC[C@H](O)[C@]34C1C(C[C@H]23)[C@@]12CC[C@H](CC14)[C@](O)(COC(=O)c1ccc(OC)c(OC)c1)[C@H]2O (stereo not given in full),inactive
2,COC(=O)C1=C2Nc3ccccc3[C@@]23CCN2CC(C(C)=O)C1C[C@H]23 (stereo not given in full),inactive
3,CC1=CC(=O)C2=C(C)C[C@H](O)[C@@H]3[C@H](OC(=O)[C@@H]3C)[C@@H]12,inactive
4,C[C@]12CC(O)C3[C@@H](CCC4C[C@@H](O)CC[C@@]43CO)[C@@]1(O)CCC2C1=CC(=O)OC1 (stereo not given in full),inactive
5,CO[C@H](c1ccccc1)[C@H]1NC(=O)C(C)NC(=O)C(C[C@@H](C)CO)N(C)C(=O)[C@@H](C(O)c2cn(C(C)(C)C3CO3)c3ccccc23)NC(=O)C(C(C)C=C(C)C)NC(=O)C(CC(C)C)N(C)C(=O)C(C(C)C)NC1=O (stereo not given in full),inactive
6,CCCC[C@@H]1CC[C@H]2CCCC(CCC)N12 (stereo not given in full),inactive
7,C=C1[C@@H](C)[C@H]2[C@H](Cc3ccccc3)NC(=O)[C@]23OC(=O)/C=C/[C@H](O)CCC[C@@H](C)C/C=C/[C@H]3[C@@H]1O,inactive
8,O=C(c1ccccc1O)c1[nH]c(Cl)c(Cl)c1-n1c(C(=O)c2ccccc2O)cc(Cl)c1Cl,inactive
9,CC[N@@+]1([O-])C[C@]2(C)CC[C@@H](O)[C@@]34C5C[C@H]6CC[C@@]5(C(C[C@H]23)C41)[C@H](O)[C@@]6(O)CO (stereo not given in full),inactive
10,COc1ccc2c(c1)[nH]c1c(C)nccc12,inactive
11,CNCCc1ccccc1,inactive
12,CNCCc1c[nH]c2ccccc12,inactive
13,CCN1C[C@]2(C)CC[C@@H](O)[C@]34C1[C@H](C[C@H]23)C12CCC(CC14)[C@](O)(CO)[C@H]2O (stereo not given in full),inactive
14,CC=C1CN(C=O)[C@H]2C[C@@H]1[C@@H](C(=O)OC)[C@@]13CCOC21Nc1ccccc13 (stereo not given in full),inactive
15,CN(C)Cc1c[nH]c2ccccc12,inactive
16,CCC(=O)CCCCC[C@@H]1NC(=O)[C@H]2CCCCN2C(=O)[C@H]([C@@H](C)CC)NC(=O)[C@H](Cc2cn(OC)c3ccccc23)NC1=O,inactive
17,CCC[C@H]1CC[C@H]2[C@H](C)CCC[C@H]2N1,inactive
18,CC(=O)N[C@H]1CCN2CCC[C@H]12,inactive
19,CO[C@@H](/C=C/CC/C=C/C(=O)O)[C@@H](O)[C@H](C)[C@@H](O)/C(C)=C/[C@H](C)C(=O)CCCC1CC(=O)NC(=O)C1,inactive
20,CN1C(=O)[C@]23CC4C(C)(C)[C@@]5(C[C@@]41CN2CC[C@@]3(C)O)C(=O)Nc1c5ccc2c1OC=CC(C)(C)O2 (stereo not given in full),inactive
21,COc1ccc(C23Oc4cc(OC)cc(OC)c4[C@](O)([C@H](c4ccccc4)C2C(=O)NCCCCNC(=O)c2ccccc2)[C@@H]3O)cc1 (stereo not given in full),inactive
22,CO[C@@H](/C=C/CC/C=C/C(=O)O)[C@@H](O)[C@H](C)/C=C(\C)[C@@H](O)[C@H](C)C(=O)CCCC1CC(=O)NC(=O)C1,inactive
23,NCCc1ccccc1,inactive
24,c1ccc2c3c([nH]c2c1)CNCC3,inactive
25,CC1=CC2CC[C@@H]3[C@@H](C)C[C@H](C)[C@@H](C1)N23 (stereo not given in full),inactive
26,CC[C@@H]1CN2CC[C@@]3(O)C(=Nc4cccc(OC)c43)[C@@H]2C[C@@H]1/C(=C\OC)C(=O)OC,inactive
27,COc1ccc2c3c([nH]c2c1)C(C)=NCC3,inactive
28,CNCCc1ccc(O)cc1,inactive
29,CCCCC[C@@H]1OC(=O)[C@@H](C)N(C)C(=O)[C@H](CCCCC)OC(=O)C(C)N(C)C(=O)[C@H](CCCCC)OC(=O)[C@@H](C)N(C)C(=O)[C@H](CCCCC)OC(=O)C(C)N(C)C1=O (stereo not given in full),inactive
30,C/C=C1/CN2CC[C@]34C(=Nc5ccccc53)[C@@H]2C[C@@H]1[C@H]4C(=O)OC,inactive
